Structures are written as SMILES. About 80 (0.04%) of roughly 200,000 compounds were called active. The sample holds actives, similar compounds and a random draw of the others, so the mix is not that of the screen. Unmarked numbers belong to inactive results.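 How the source made its calls: active means activation above the mean across all tested compounds plus 3 SD, cutoff set per campaign (cut at about 5.5% in these data); inactive means the rest.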

The assay can be described thus: Hsp70 transcriptional activators, primary screen, cell-based, HeLa, Hsp70 promoter luciferase, luminescence, 10 µM (AID 1203).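 Further: 100% = MG132 at 30 µM as the positive control and 0% = DMSO.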 The following applies: HeLa Hsp70 promoter luciferase reporter, at 10 µM, hits give high values, scaled: vehicle 0, proteasome-inhibitor control 100%.
As to `COc1ccc(N(CC(=O)Nc2ccc(C)cc2C)S(=O)(=O)c2ccccc2[N+](=O)[O-])c(OC)c1`, the activation is -0.09%.

As to `COc1ccc(NC(=S)Nc2ccccc2Cl)cn1`, the activation was -0.12%.

With `Cc1ccc(NC(=O)c2cccnc2C(=O)Nc2ccc(C)cc2)cc1`, the activation is -0.14%.

As to `Cc1cccc(NC(=S)NC(=O)c2ccc(Br)o2)c1`, the activation was 0.26%.

Turning to `Cc1ccc(CN2CCN(Cc3ccc4ncccc4c3)CC2CCO)cc1` (stereo unspecified), the activation is -0.4%.

Take `O=[N+]([O-])c1cccc(C2=NCCS2)c1`: the activation was -0.29%.

As for `CCOC(=O)NN1C(=O)c2ccccc2NC1c1ccccc1O` (stereo unspecified), the activation is -0.07%.

As to `NC(=O)C[C@@H]1NC(=O)CNC(=O)c2cc([N+](=O)[O-])cc(I)c2NCCC(C(N)=O)NC1=O` (stereo partly specified), the activation was 0.03%.

Take `N#C/C(=C/c1ccc(N2CCCCC2)o1)C(=O)NCCc1c[nH]c2ccccc12`: the activation is -0.42%.

As to `CCOC(=O)c1c(CN(C)C)n(-c2ccccc2)c2cc(Br)c(O)cc12`, the activation is -0.03%.

With `N#Cc1c(-c2ccc(F)cc2)nc(-c2ccccc2)[nH]c1=O`, the activation was -0.14%.

Turning to `CCCC(C)C(=O)NCc1ccncc1` (stereo unspecified), the activation is 0.15%.

For `NC(=O)c1ccc(NC(=O)COC(=O)c2c3c(nc4ccccc24)/C(=C\c2ccc4c(c2)OCO4)CCC3)cc1`, the activation is -0.43%.

Regarding `O=C(Nc1ccccc1Cl)/C(Cl)=C(\Cl)S(=O)c1ccccc1` (stereo unspecified), the activation is 26.1% (active).

For `C=CCn1cc(C(=O)NCc2ccc(Cl)cc2)c(=O)c2cc(S(=O)(=O)N(CC)CC)ccc21`, the activation is -0.11%.

As for `CC(=O)c1c(C)[nH]c(C(=O)OCC(=O)NCCC(C)C)c1C`, the activation is -0.33%.

Consider `COc1ccc(CS(=O)/C(Cl)=C(/Cl)C(=O)Nc2ccc(OC)nc2)cc1` (stereo unspecified), for which the activation is 20% (active).

Consider `COc1ccc(NC(=O)/C(Cl)=C(/Cl)S(=O)Cc2ccc(C)cc2)cn1` (stereo unspecified), for which the activation was 24.9% (active).

As to `CC(=O)Nc1nc2ccccc2n1Cc1ccc(C)cc1`, the activation is -0.13%.

With `O=C(Cc1cc(=O)[nH][nH]1)N/N=C/c1ccccc1[N+](=O)[O-]`, the activation was -0.41%.

With `Cc1cccc(OCC(O)CN2CCN(CCN3C(=O)c4cccc5cccc(c45)C3=O)CC2)c1C` (stereo unspecified), the activation was -0.21%.

For `CC(C)(C)NCCCOc1ccc(Cl)cc1C(C)(C)C`, the activation was -0.26%.

For `CCOc1ccc(N2CC(C(=O)NCCN3C(=O)S/C(=C\c4cccnc4)C3=O)CC2=O)cc1` (stereo unspecified), the activation is -0.14%.

For `Cc1nnc(SCC(=O)NNC(=O)c2ccc(Cl)cc2)n1CC1CCCO1` (stereo unspecified), the activation was -0.36%.

Take `CCCN(CC1COc2ccccc2O1)C(=S)Nc1ccc(C)cc1` (stereo unspecified): the activation is -0.24%.

In the case of `Cn1c(=O)cc(OCC(=O)N2CCN(c3ccccc3F)CC2)c2ccccc21`, the activation is 0.82%.

For `COc1ccc(S(=O)(=O)N(C)CC(=O)N2CCCC2)cc1Cl`, the activation is -0.1%.

For `N=C1C(=O)OCC1c1ccccc1NC(=O)CN1CCCCC1` (stereo unspecified), the activation is -0.34%.

As for `C=CCN(c1ccc(Cl)cc1)S(=O)(=O)c1cccc(C(=O)OCC(=O)N(C)C)c1`, the activation is -0.3%.

As to `CC(NC(=S)Nc1ccc(OC(F)F)cc1)c1ccc(F)cc1` (stereo unspecified), the activation was -0.29%.

For the molecule `O=C(CN1CCCCC1)Nc1ccccc1Cl`, the activation was -0.18%.

For `COc1ccc(NC(=O)CSc2nnc(-c3ccccc3F)n2C2CC2)cc1S(N)(=O)=O`, the activation is -0.2%.

As for `Cc1ccc(N(C(=O)c2sc(C)nc2C)C(C(=O)NC(C)(C)C)c2ccncc2)cc1` (stereo unspecified), the activation was -0.38%.

In the case of `Cc1cccc(C)c1NC(=S)N(Cc1cccnc1)Cc1ccccc1Cl`, the activation is -0.11%.

Consider `O=C(CO/N=C/c1ccc(OC(F)F)cc1)NCc1ccc(F)cc1`, for which the activation was 0.12%.

Take `O=C(NC1CCc2ccccc21)C12CN(Cc3ccccc3)CC1C(c1cccc([N+](=O)[O-])c1)=NO2` (stereo unspecified): the activation was -0.09%.

As to `O=C(COC(=O)c1cc([N+](=O)[O-])ccc1NCc1ccccc1)NC1CCCCC1`, the activation is -0.39%.

As for `NS(=O)(=O)c1ccc(N=Cc2ccc(Br)s2)cc1`, the activation is -0.31%.

On to `CN(C)c1ccc(C(CNC(=O)c2ccc(F)cc2)c2c[nH]c3ccccc23)cc1` (stereo unspecified), for which the activation was -0.32%.

For the molecule `OCCC1CN(Cc2ccccc2-c2ccco2)CCN1Cc1ccsc1` (stereo unspecified), the activation is -0.08%.

Take `Cc1cccc(CSc2nnc(C)c(=O)n2N)c1`: the activation is -0.18%.

For `CCNC(=O)NNC(=O)C1CC(c2cccs2)=NO1` (stereo unspecified), the activation was -0.44%.

For `O=C(CN1C(=O)NC2(CCCC2)C1=O)NCC1CCCO1` (stereo unspecified), the activation was 0.18%.

As to `CCc1ccc(NC(=O)C(C)OC(=O)/C=C/c2cccc([N+](=O)[O-])c2)cc1` (stereo unspecified), the activation is -0.25%.

`Cc1ccc(Cl)c(NC(=O)CN(C)CC(=O)Nc2ccc(F)c(F)c2F)c1Cl`: the activation was -0.39%.

Consider `Cc1ccc(CN2CCN(Cc3cccc(C)n3)CC2CCO)cc1` (stereo unspecified), for which the activation is 0.01%.

Consider `C/C(CC(=O)N1CCN(C=O)CC1)=N\NC(=O)c1ccc(Br)cc1`, for which the activation is -0.22%.

`COc1ccc(COC(=O)N/N=C(\C)CC(=O)Nc2ccc(Cl)cc2)cc1`: the activation is -0.38%.

With `CC(=O)c1ccc(NC(=O)C(C)N(C)CC(=O)Nc2ccccc2Cl)cc1` (stereo unspecified), the activation was -0.06%.

Turning to `O=C(Nc1cccc(Cl)c1)Nc1ccccc1NS(=O)(=O)c1cccs1`, the activation was -0.23%.

With `O=C(O)c1n[nH]nc1-c1ccccc1`, the activation is -0.44%.

On to `CN1CCN(c2nc(Nc3ccc(O)cc3)nc3ccccc23)CC1`, for which the activation was -0.02%.

Consider `O=C(CSc1ccc([N+](=O)[O-])cn1)Nc1ccc(N2CCOCC2)cc1`, for which the activation is -0.24%.

`O=C(/C=C/Sc1ncn[nH]1)c1ccc(Cl)cc1`: the activation was 26.9% (active).

On to `COc1ccc(NC(=O)/C(C#N)=C\c2cc(OC)c(OCc3ccc(C(=O)O)cc3)cc2Br)cc1`, for which the activation is -0.51%.

On to `COc1ccc(C/C(C)=N/NC(=O)c2ccncc2)cc1`, for which the activation was -0.08%.

On to `COc1ccc(/C=C/C(=O)Nc2ccc(C34CC5CC(CC(O)(C5)C3)C4)cc2)cc1OC`, for which the activation was 0.8%.

With `COCCNC(=S)N(Cc1cccnc1)Cc1ccc(OC)c(OC)c1`, the activation was -0.35%.

For the molecule `CC(C)CC(=O)NC(=S)Nc1ccc(F)cc1F`, the activation was -0.43%.

Turning to `CSc1ccc(/C=C/C(=O)NC23CC4CC(CC(C4)C2)C3)cc1`, the activation is -0.25%.

Take `CCc1cc2c(=O)c(-c3ccc(F)cc3)c(C(F)(F)F)oc2cc1OCC(=O)O`: the activation was -0.05%.

Turning to `Cc1ccc(C(=O)/C=C/c2c(C)nn(-c3ccccc3)c2Cl)cc1`, the activation was -0.32%.

Turning to `Cc1cc(C)c(OCCN2CC(C)OC(C)C2)c(Br)c1` (stereo unspecified), the activation is -0.19%.

For `O=C(NCc1ccccc1Cl)C1CCC(CNc2c(N3CCCCC3)c(=O)c2=O)CC1` (stereo unspecified), the activation was 0.08%.

Consider `COc1cccc(CNC(=O)CCC2CCCN(C(=O)c3ccoc3C)C2)c1` (stereo unspecified), for which the activation was -0.21%.

On to `CC(OC(=O)c1ccccc1N1C(=O)C2C3CCC(C3)C2C1=O)C(=O)c1ccccc1` (stereo unspecified), for which the activation is -0.1%.

As for `O=C(CCC(=O)c1cccs1)NC1CCCCCC1`, the activation was -0.2%.

Regarding `COc1ccc(Cn2c(=O)cc(C)[nH]c2=S)cc1`, the activation was 0.13%.

As for `COc1ccc(CCNC(=O)CSc2nnc3ccc(-c4ccncc4)nn23)cc1`, the activation is -0.16%.

On to `OCCC1CN(Cc2ccc3nsnc3c2)CCN1C1CCCCC1` (stereo unspecified), for which the activation was -0.14%.

Consider `CCC(=O)NC(Nc1cc(C)ccn1)(C(F)(F)F)C(F)(F)F`, for which the activation was -0.11%.

Turning to `CC(C)CN(C(=O)CN1CCN(S(=O)(=O)c2ccccc2)CC1)c1c(N)n(CC(C)C)c(=O)[nH]c1=O`, the activation is 0.23%.

Consider `Cc1ccc(-c2ccc(/C=N/NC(=O)CN3CCOCC3)o2)cc1[N+](=O)[O-]`, for which the activation is -0.19%.

As for `CCNc1nc(NC(C)C)nc(N2CC(=O)N(CC(=O)OCC)C2=N)n1`, the activation was -0.19%.

As to `CC(C)Oc1ccccc1C(=O)NC(CO)C(=O)O` (stereo unspecified), the activation is 0.09%.

As to `O=C1Oc2ccccc2C(=O)/C1=C/c1ccccc1O`, the activation was -0.37%.

Consider `CCOC(=O)NN1C(=O)c2ccccc2NC1c1cccc(O)c1` (stereo unspecified), for which the activation is -0.06%.

For `CCN(CC)S(=O)(=O)c1ccc(NC(=O)c2cccnc2Cl)c(NC(=O)c2cccnc2Cl)c1`, the activation is -0.26%.

Turning to `CN(C)c1ccc(C2Nc3ccccc3C(=O)N2NS(=O)(=O)c2ccccc2)cc1` (stereo unspecified), the activation was -0.44%.

As to `CCCC(C)C(=O)OCC(=O)Nc1c(Br)cc(C)cc1Br` (stereo unspecified), the activation is -0.19%.

On to `CC(Oc1ccccc1)C(=O)NN1Cc2ccccc2C1=N` (stereo unspecified), for which the activation is -0.3%.

On to `O=S(=O)(c1ccc(F)cc1)n1ccc(-c2cnc(-c3ccccc3)s2)n1`, for which the activation is -0.1%.

With `COc1ccc(OCC(O)CNC(=O)Nc2ccc(Cl)cc2)cc1` (stereo unspecified), the activation was -0.12%.

With `COc1ccc(C2CC(c3cccs3)=NN2C(=O)CSc2nnc(N)s2)cc1OC` (stereo unspecified), the activation was -0.12%.

Regarding `C/C(CC(=O)Nc1cccc(F)c1)=N\NC(=O)C(=O)NC1CCCCC1`, the activation was -0.18%.

Consider `Cc1ccc(NC(=O)OCc2cncs2)cc1`, for which the activation was 0.06%.

With `CC(=O)Nc1ccc(C(=O)OCC(=O)Nc2ccc([N+](=O)[O-])cc2C(F)(F)F)cc1`, the activation was -0.04%.

For the molecule `CCOC(=O)c1cnc2c(c(C)nn2CC)c1Cl`, the activation was -0.38%.

Regarding `Cc1cc(C(=O)NNC(=O)c2cccc(S(=O)(=O)N3CCOCC3)c2)c2ccccc2n1`, the activation was -0.21%.

Turning to `O=S(=O)(c1ccc2c(c1)OCCO2)N1CCc2ccccc21`, the activation is 0.08%.

Regarding `CC(C)(C)c1ccc(NC(=O)COC(=O)CCc2nc3ccccc3c(=O)[nH]2)cc1`, the activation is -0.35%.

`c1ccc(-n2nnnc2NC2CCCCCC2)cc1`: the activation is -0.52%.

With `COc1ccc(CNC(=O)C2CCN(S(C)(=O)=O)CC2)cc1`, the activation was -0.22%.

Consider `COc1ccc(CC(NC(C)=O)C(=O)NC2CCN(C(=O)c3ccc(OC)c(OC)c3)CC2)cc1OC` (stereo unspecified), for which the activation was -0.19%.

For `CCOC(=O)C/C(C)=N\Nc1ccc([N+](=O)[O-])cc1[N+](=O)[O-]`, the activation is 0.04%.

For `COc1ccc(C(=O)CSc2nnnn2C)c(OC)c1`, the activation was 0.02%.

The values above are taken from PubChem BioAssay AID1203 (The Scripps Research Institute Molecular Screening Center, 2008).
